Most compounds without a hit are left out; they make up all but 0.92% or so of the library.
AMA1 RON2 block – qHTS for Inhibitors of AMA1-RON; Towards Development of Antimalarial Drug Lead: Primary Screen; AlphaScreen AMA1-biotinylated RON2 peptide binding; Potency, µM (top dose mostly 58.2 µM), inactives show top-dose activity change, negative = inhibition, usual class: inhibitors; hit rate 0.2% among 360,000; AID 720542, 2013;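 also: 0% = vehicle wells and -100% = peptide control; nearly all actives have a fitted effect of over 45% in size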
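AMA1 (3D7) with his tag at 25 nM final met compounds first, then biotinylated RON2 peptide at 25 nM; detection used donor plus acceptor beads, 10 µg/mL apiece, read by AlphaScreen after 30 min at room temperature.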
LmPK inh – qHTS Assay for Inhibitors of Leishmania Mexicana Pyruvate Kinase (LmPK); Q27686; purified LmPK, Kinase-Glo ATP luminescence, 1 h; Potency, µM (doses to about 57.5 µM), for the others: at the top dose activity change, negative = inhibition, most hits filed as inhibitors; hit rate 0.37% among 290,000; also: % is scaled to controls: 0 for no effect and ±100 for the full control effect
Target sequence (Q27686 whole entry, looked up): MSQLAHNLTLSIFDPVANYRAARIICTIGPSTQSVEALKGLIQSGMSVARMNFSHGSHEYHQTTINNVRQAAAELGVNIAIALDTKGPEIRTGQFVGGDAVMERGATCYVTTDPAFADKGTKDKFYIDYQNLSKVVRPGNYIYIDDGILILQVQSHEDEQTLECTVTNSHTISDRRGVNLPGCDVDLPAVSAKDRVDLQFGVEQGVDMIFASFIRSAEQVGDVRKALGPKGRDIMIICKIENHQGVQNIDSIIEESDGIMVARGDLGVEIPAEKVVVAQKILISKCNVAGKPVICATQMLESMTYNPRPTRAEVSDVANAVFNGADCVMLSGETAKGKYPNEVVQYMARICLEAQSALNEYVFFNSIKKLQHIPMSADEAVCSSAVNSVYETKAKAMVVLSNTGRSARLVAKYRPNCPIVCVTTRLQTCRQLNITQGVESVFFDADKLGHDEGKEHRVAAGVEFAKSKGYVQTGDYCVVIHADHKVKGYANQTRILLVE
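Purified LmPK (0.1 nM) with 0.5 mM PEP and 0.1 mM ADP in imidazole buffer pH 7.2 with MgCl2/KCl, 1 h at room temperature. ATP formed was read by luciferase luminescence and normalized to no-enzyme and uninhibited controls.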
NS1 function inh – qHTS Assay for Inhibitors of Influenza NS1 Protein Function. Potency, µM (highest dose often 46.1 µM), for inactives: at the highest dose activity, positive = more growth. hit rate 0.4% among 270,000; calls by dose curve; also: actives are rising curves; nearly all actives have a fitted effect of over 50% in size
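A cell-based growth assay was used: compounds that relieve NS1-induced slow growth of budding yeast raise OD600. Assay medium was yeast nitrogen base with ammonium sulphate and -URA supplement, pH 6.0, with 2% galactose.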
TbPYK inhibitor – qHTS of Trypanosoma Brucei Inhibitors. pyruvate kinase (Trypanosoma brucei), Q57TT1. TbPYK enzyme, Kinase-Glo Plus ATP luminescence, 45 min. Potency, µM (titrated, usually from 76.8 µM), for inactives: at the highest dose activity, negative = inhibition, actives largely listed as inhibitors. hit rate 0.12% among 410,000; also: % is scaled to controls: 0 for no effect and ±100 for the full control effect; nearly all actives have a fitted effect of over 50% in size
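Enzyme and substrate buffer are dispensed first and compound is pin-transferred. ADP at 130 uM final then starts the reaction, which runs 45 min at room temperature. Detection reagent is added for 10 min before luminescence is imaged.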
RE007 growth inh – qHTS Assay for Inhibitors of the HIV-1 protein Vpr. S. pombe RE007 Vpr strain, BacTiter-Glo ATP luminescence, 24 h. Potency, µM (highest dose often 92.2 µM), for the others: at the highest dose activity change, negative = less growth, hits mostly inhibitors. hit rate 0.21% among 360,000; active = well fitted falling curve with a large enough effect; inconclusive = small, poorly fitted or top-dose-only effect; inactive = no such curve, though single readings can be large or run the other way; also: % is scaled to controls: 0 for no effect and ±100 for the full control effect; nearly all actives have a fitted effect of over 50% in size
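Fission yeast strain RE007, carrying one chromosomally integrated HIV-1 vpr copy, was seeded at OD 0.01 in PMG+AL medium with 23 nL pinned compound. After 24 h at 30 °C and 99% humidity, viability was read by BacTiter-Glo luminescence.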
Numbers without * were called inactive; ? = inconclusive; / = not tested or not shown; [ ] = dose if it differs, or a comment. Unless noted, calls follow the shape of the dose curve; as a rule, active = well fitted curve in the direction sought with a large enough effect; inconclusive = small, poorly fitted or top-dose-only effect, or another doubt; inactive = no such curve, though single readings can be large; an effect the other way counts as inactive or inconclusive. Potency is read from the fitted curve at half-maximal effect.

SMILES | AMA1 RON2 block | LmPK inh | NS1 function inh | TbPYK inhibitor | RE007 growth inh
O=C(O)C1Nc2c(Cl)cc(Cl)c(Cl)c2C2C=CCC12 (stereo unspecified) | -13% | / | / | -13% | 5%
Cc1ccc(N=c2ssnc2Cl)cc1 | 32% | -16% | -118% | 28µM* | -92%
COCC(=O)Nc1cc(Sc2ccccc2)ccc1N=C(NC(=O)OC)NC(=O)OC | / | / | / | -7% | /
CC(C)NC(=O)Cn1ccc2cc(S(=O)(=O)N3CCCCCC3)ccc21 | / | / | / | -10% | /
O=C(Oc1cccnc1)c1ccc(Cl)c(Cl)c1 | 42% | 3% | -80% | -4% | 32µM*
Cc1ccc(-n2c(-c3cccnc3)n[nH]c2=S)c(C)c1 | 43% | 13µM* | -6% | / | 5%[3.69 µM]
C[C@@H]1CCCCO[C@H](CN(C)C(=O)Nc2cccc3ccccc23)[C@@H](C)CN([C@H](C)CO)C(=O)c2cc(N(C)C)ccc2O1 | -5% | / | / | 11µM* | -38%
COc1cc(OC)c(OC)cc1/C=C1/Cc2ccccc2C1=O | 0% | 3% | 6% | -12% | 5%
CCOC(=O)c1c(C)oc2c(Cl)cc(NS(=O)(=O)c3ccc(Cl)c(C)c3)cc12 | / | / | / | 1% | /
Fc1ccc(Nc2ncnc3onc(-c4ccc(Cl)cc4)c23)cc1Cl | / | / | / | 3% | /
CN1CCC(N(Cc2cccs2)c2ccccc2)CC1 | / | / | / | 8% | /
Cc1ccc(S(=O)(=O)O[C@H]2CC(C(C)(C)C)CC[C@@H]2c2ccccc2)cc1 (stereo partly specified) | / | / | -3% | / | /
O=c1oc2ccccc2cc1-c1cn2cc(Cc3ccc(Cl)cc3)sc2n1 | / | / | / | 1% | /
CSCC[C@H](NC(=O)[C@@H](Cc1ccc(O[S+](=O)([O-])O)cc1)NC(=O)[C@H](N)CC(=O)O)C(=O)NCC(=O)N[C@@H](Cc1c[nH]c2ccccc12)C(=O)N[C@H](CCSC)C(=O)N[C@H](CC(=O)O)C(=O)N[C@@H](Cc1ccccc1)C(N)=O | / | / | / | -6% | /
COc1cc(OC)c(C2CC(=O)N3CN(c4ccccc4)CSC3=C2C#N)cc1OC (stereo unspecified) | 17% | 8% | -85% | 8.9µM* | 9%
COc1cc(O)c(C(CCN2CCOCC2)c2ccc(N(C)C)cc2)c(OC)c1 (stereo unspecified) | 20µM* | 10% | -11% | -2% | -18%
CCn1cc(C(=O)O)c(=O)c2cnc(N3CCN(C(=S)NC(=O)c4ccc(Cl)cc4)CC3)nc21 | 87% | 14µM* | -3% | -7% | -4%
CCN1C(=O)S/C(=C\c2ccc(N3CCOCC3)cc2C)C1=O | 6% | 0% | -6% | -2% | 9%
O=C(O)[C@H](C1NCCS1)N1C(=O)c2ccccc2C1=O (stereo partly specified) | / | / | -4% | / | /
CCCC1([C@H](O)C/C=C/[C@H]2[C@H](O)CC(=O)[C@@H]2CCCCCCC(=O)OC)CCC1 | / | / | / | 4% | /
CCOc1cc(CNc2ccc(N3CCCCC3)cc2)cc(Br)c1OCC(=O)NC(C)(C)C | 20µM* | 4% | -27% | -5% | /
Cc1ccc(-c2n[nH]c(=S)n2/N=C/c2cccn2C)cc1 | 63% | 7.9µM* | 1% | 5µM* | 4%
COc1ccc(OC)c(-c2c3cc(O)c(=O)cc-3oc3cc(O)c(O)cc23)c1 | 2µM* | -22% | ? | ? | ?
CCOC(=O)c1ccc(N2C(=O)CC(N(C)CCc3ccc(OC)c(OC)c3)C2=O)cc1 (stereo unspecified) | 4% | 9% | -130% | -5% | 4µM*
Cc1cccc(N2CCN(C(=O)c3nn(C)c4c3CSc3ccccc3-4)CC2C)c1 (stereo unspecified) | / | / | / | 2% | /
SMILES | AMA1 RON2 block | LmPK inh | NS1 function inh | TbPYK inhibitor | RE007 growth inh
CCOC(=O)c1c(OCC)[nH]c2c1cc(O)c1ccccc12 | 15µM* | ? | -11% | -19% | -18%
NNC(=O)CNC(c1ccccc1)c1cc(Br)ccc1NC(=O)c1ccccc1Br (stereo unspecified) | 59% | 1% | ? | -7% | -9%
CCC(=O)C(Cc1ccccc1)(Cc1ccccc1)CC(C)N(C)C (stereo unspecified) | / | / | / | -5%[157 µM] | /
Cc1cc(Cl)ccc1OCC(=O)N(Cc1ccc(N(C)C)cc1)CC1CCCO1 (stereo unspecified) | / | / | / | 2% | /
COc1ccc(C(=O)O/N=C(\N)c2ccccn2)cc1 | 19% | 13µM* | -30% | 10µM* | ?
CCOc1ccc2c(c1)-c1c(ssc1=S)C(C)(C)N2 | 19µM* | -4% | 6% | -5% | -2%
COc1ccc(C(=O)NNC(=O)c2ccccn2)cc1 | 27% | 1.3µM* | -27% | ? | 10µM*

Screening data deposited in PubChem BioAssay by National Center for Advancing Translational Sciences (NCATS).
